Several values for one entry are separate records, joined by “and”; a condition that tells them apart may be missing. Identical values can stand only once. Activity calls are given as the source filed them.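 The calls were made as follows: active = compounds whose cell count with miR-34 switched on is under 0.7 times the count with it off; inactive = the rest.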

The record followed here is PubChem BioAssay.

The assay is described as follows: sensitizers of A549 cells to miR-34 induction, primary screen, imaging, A549 dox-inducible miR-34, nuclei and caspase counts (AID 1347080). Also: test concentration not given here. The conditions noted are these: A549 miR-34 inducible, Hoechst nuclei count, 48 h.
Setting [1] is: stronger effect = lower value, cell number ratio, induced over uninduced.
The mark [2] stands for this setting: measured here: relative caspase fold change +Dox/-Dox.
The mark [3] stands for this setting: measured here: total cells with miR-34 induction, stronger effect = lower value.
Setting [4] is: measured here: total cells without miR-34 induction.

For the compound `CCCCCCCC/C=C\CCCCCCCC(=O)N[C@@H](CO)C(=O)O`, the fold change is, setting by setting: under setting [1], 1.01 (inactive); under setting [2], 1.73. Moreover, the cell count is, setting by setting: under setting [3], 5230; under setting [4], 5180.

As for `COc1ccc(/C=C/c2cc(O)cc(O)c2)cc1O`, the fold change reads like this: under setting [1], 0.915 (inactive); under setting [2], 0.703. The cell count came out at 5710 under setting [3] and 6250 under setting [4].

Turning to `CC/C=C\C/C=C\C/C=C\C/C=C\CCCCCCC(=O)O`, the fold change was 1.03 (inactive) under setting [1] and 1 under setting [2]. The cell count by setting is: under setting [3], 5320; under setting [4], 5150.

With `C[C@@H]1CC[C@H]2[C@@H](C)C(O)O[C@@H]3OC4(C)CC[C@@H]1[C@]32OO4` (stereo partly drawn), the fold change was 0.843 (inactive) under setting [1] and 0.767 under setting [2]. For the same compound, the cell count came out at 3740 under setting [3] and 4440 under setting [4].

Take `CC(=O)OC1=C(C)NC(C)=C(OC(C)=O)C1c1ccccc1[N+](=O)[O-]`: the fold change was 0.849 (inactive) under setting [1] and 1.01 under setting [2]. For the same compound, the cell count by setting is: under setting [3], 3570; under setting [4], 4210.

`O=C(O)CCC/C=C\C[C@@H]1[C@@H](/C=C/[C@@H](O)CCc2cccc(C(F)(F)F)c2)[C@H](O)C[C@@H]1O`: the fold change was 1.01 (inactive) under setting [1] and 1.2 under setting [2]. In addition, the cell count reads like this: under setting [3], 5710; under setting [4], 5640.

As to `O=C(O)CCCCCCC1C(=O)N(Cc2ccccc2)C(=O)N1NCC(O)C1CCCCC1` (stereo not drawn), the fold change was 0.813 (inactive) under setting [1] and 2.25 under setting [2]. For the same compound, the cell count worked out at 5360 under setting [3] and 6590 under setting [4].

Take `CCCCN=C(N)NO`: the fold change under setting [1] is 1.06 (inactive) and the fold change under setting [2] amounted to 1.14. For the same compound, the cell count runs as follows: under setting [3], 6280; under setting [4], 5930.

Turning to `CC#CCC(C)[C@@H](O)/C=C/[C@@H]1[C@H]2C/C(=C\CCCC(=O)O)C[C@H]2C[C@H]1O` (stereo partly drawn), the fold change under setting [1] was 0.903 (inactive) and the fold change under setting [2] came out at 1.4. Further, the cell count was 4970 under setting [3] and 5500 under setting [4].

Turning to `COc1cc2c3cc1Oc1c(OC)c(OC)cc4c1[C@@H](Cc1ccc(OC(=O)c5ccc([N+](=O)[O-])cc5)c(c1)Oc1ccc(cc1)C[C@@H]3N(C)CC2)N(C)CC4`, the fold change was 1.06 (inactive) under setting [1] and 0.897 under setting [2]. The cell count reads like this: under setting [3], 2050; under setting [4], 1940.

For `CCCCC[C@H](O)/C=C/[C@H]1CC[C@@H](O)[C@@H]1CCCCCCC(=O)O`, the fold change under setting [1] is 0.884 (inactive) and the fold change under setting [2] was determined as 1.26. For the same compound, the cell count is 6100 under setting [3] and 6900 under setting [4].

Regarding `CCCCC/C=C\C/C=C\C/C=C\C/C=C\CCCC(=O)C(F)(F)F`, the fold change was 0.997 (inactive) under setting [1] and 0.841 under setting [2]. Also, the cell count runs as follows: under setting [3], 5370; under setting [4], 5390.

For the compound `C=C1C[C@@H](O)[C@H](/C=C/[C@@H](O)C(C)(C)CCCC)[C@H]1C/C=C\CCCC(=O)O`, the fold change was 0.979 (inactive) and 0.901 (inactive) under setting [1]; 1.17 and 1.12 under setting [2]. Besides, the cell count was 6150 and 5990 under setting [3]; 6290 and 6650 under setting [4].

Take `CCCCC(C)(C)[C@H](O)/C=C/[C@H]1C=CC(=O)[C@@H]1CCCCCCC(=O)O`: the fold change is, setting by setting: under setting [1], 1 (inactive); under setting [2], 1.69. The cell count is, setting by setting: under setting [3], 5490; under setting [4], 5490.

Consider `CCCCCCCCCCCCCCCCOC[C@H](COP(=O)([O-])OCC[N+]1(C)CCCC1)OC(C)=O`, for which the fold change reads like this: under setting [1], 0.82 (inactive); under setting [2], 1.31. The cell count was 5250 under setting [3] and 6400 under setting [4].

As to `O=C(O)CCC/C=C\C[C@H]1C(=O)C[C@@H](O)[C@@H]1/C=C/[C@@H](O)Cc1ccccc1`, the fold change by setting is: under setting [1], 0.985 (inactive); under setting [2], 1.05. Moreover, the cell count is, setting by setting: under setting [3], 5810; under setting [4], 5900.

Take `CCCCCCCCCCCCCCCC(=O)N[C@H]1CCOC1=O`: the fold change was 0.999 (inactive) under setting [1] and 1.15 under setting [2]. Further, the cell count under setting [3] was 5590 and the cell count under setting [4] is 5590.

Take `O=C1C[C@@H]2[C@@H](CC[C@@H](O)CCc3ccccc3)[C@H](O)C[C@@H]2O1`: the fold change is, setting by setting: under setting [1], 1.01 (inactive); under setting [2], 0.657. The cell count under setting [3] stood at 6130 and the cell count under setting [4] was 6050.

Consider `CCCCCCCCCCCCCCCC(=O)OC`, for which the fold change was 0.995 (inactive) under setting [1] and 0.98 under setting [2]. The cell count by setting is: under setting [3], 5710; under setting [4], 5750.

For the compound `CCCCC[C@H](O)/C=C/[C@H]1CCC(=O)[C@@H]1CCCCCCC(=O)O`, the fold change runs as follows: under setting [1], 0.938 (inactive); under setting [2], 1.33. For the same compound, the cell count was 5360 under setting [3] and 5720 under setting [4].

`CCCCC[C@H](O)/C=C/[C@@H]1[C@@H](C/C=C\CCCCO)[C@@H](O)C[C@H]1O`: the fold change was 0.871 (inactive) under setting [1] and 1.35 under setting [2]. For the same compound, the cell count runs as follows: under setting [3], 5490; under setting [4], 6300.

Consider `O=C(OC[C@@H]1O[C@H]1c1ccccc1)Oc1ccc([N+](=O)[O-])cc1`, for which the fold change runs as follows: under setting [1], 0.896 (inactive); under setting [2], 0.428. Also, the cell count reads like this: under setting [3], 5550; under setting [4], 6200.

Regarding `Cc1nc(-c2ccc(C(F)(F)F)cc2)sc1C(=O)NCc1ccc(OC(C)(C)C(=O)O)cc1`, the fold change was 0.946 (inactive) under setting [1] and 0.5 under setting [2]. For the same compound, the cell count is, setting by setting: under setting [3], 5220; under setting [4], 5520.

Take `O=C(O)CCC/C=C\C[C@H]1[C@@H](O)CC(=O)[C@@H]1/C=C/[C@@H](O)CCc1ccccc1`: the fold change under setting [1] is 0.982 (inactive) and the fold change under setting [2] amounted to 1.03. Besides, the cell count under setting [3] is 5860 and the cell count under setting [4] amounted to 5960.

As for `CCCCC[C@H](O)/C=C/[C@H]1C(=O)C[C@H](O)[C@@H]1C/C=C\CCCC(=O)OCC(O)CO` (stereo partly drawn), the fold change reads like this: under setting [1], 1.06 (inactive); under setting [2], 1.71. In addition, the cell count by setting is: under setting [3], 6090; under setting [4], 5740.

Regarding `CCCCC[C@H](O)/C=C/[C@@H]1[C@@H](C/C=C\CCCCOC)[C@@H](O)C[C@H]1O`, the fold change runs as follows: under setting [1], 0.815 (inactive); under setting [2], 1.35. The cell count reads like this: under setting [3], 5300; under setting [4], 6500.

In the case of `CCCCC[C@H](O)/C=C/[C@H]1C(=O)C[C@H](O)[C@@H]1C/C=C\CCCC(=O)NCCO`, the fold change is 1.05 (inactive) under setting [1] and 1.15 under setting [2]. The cell count runs as follows: under setting [3], 6200; under setting [4], 5900.
